Shown are actives, neighbours in structure and some others; about 2.4% of the full set was active somewhere.
C diff HTS = inhibitors of Clostridium difficile growth; hit rate 0.25% among 86,000; growth activity, negative = inhibition, % at 16 µg/mL (by protocol); Clostridium difficile clinical isolate growth, OD600, 24 h; active compounds read low;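 active = mean growth activity at or below -80% and every replicate also at or below -80%; inconclusive = mean at or below -80% but some replicate above -80%; inactive = mean growth activity above -80%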
Pf Dd2 growth = P. falciparum Dd2 growth inhibition | AID 1159554 | activity change, % at 10 µM | SYBR Green, 72 h; active compounds read low | hit rate 2.3% among 94,000; in the data active = activity change below about -80%; inconclusive = no clear call, values can overlap the other calls
Of the large screens only hits and unclear results are named; the others gave an inactive call; ! = not active in a repeat.

COc1ccc2c3c([nH]c2c1)[C@H](CO)N(C(=O)Nc1ccc(F)cc1)CC31CN(S(=O)(=O)c2cccs2)C1	none (no result: C diff HTS)
C[C@H]1CN([C@@H](C)CO)C(=O)c2cc(NC(=O)Nc3ccc(F)cc3)ccc2O[C@@H]1CN(C)C(=O)Nc1cccc2ccccc12	none
C[C@@H]1CN([C@@H](C)CO)S(=O)(=O)c2ccc(-c3cccc(C(=O)N(C)C)c3)cc2O[C@H]1CN(C)Cc1ccc2c(c1)OCO2	Pf Dd2 growth -82
C[C@H](CO)N1C[C@H](C)[C@H](CN(C)C(=O)Nc2ccc(-c3ccccc3)cc2)OCc2ccccc2-c2c(n(C)c3ccccc23)C1=O	Pf Dd2 growth -89
C[C@H]1CN([C@@H](C)CO)C(=O)c2cccc(NC(=O)CCCCCC(=O)Nc3ccccc3N)c2O[C@@H]1CN(C)Cc1ccc(Cl)c(Cl)c1	Pf Dd2 growth -91.7
C[C@@H]1CN([C@H](C)CO)C(=O)c2cc(NC(=O)CCC(F)(F)F)ccc2O[C@H]1CN(C)C(=O)NC1CCCCC1	Pf Dd2 growth -87
O=C(Nc1ccc(C(F)(F)F)cc1)N1C[C@@H]2N[C@H](C1)C2c1ccc(/C=C/c2ccccc2)cc1 (some centres not stated)	C diff HTS -100, Pf Dd2 growth -90!
C[C@@H]1CN([C@@H](C)CO)S(=O)(=O)c2ccc(-c3ccncc3)cc2O[C@@H]1CN(C)Cc1cccnc1	none
C[C@@H]1CN([C@H](C)CO)C(=O)c2cccc(NC(=O)Nc3ccc(C(F)(F)F)cc3)c2O[C@H]1CN(C)C(=O)Nc1ccc(C(F)(F)F)cc1	none
O=C(NC1CCCC1)N1CC2(C1)[C@@H](c1ccccc1)[C@@H](CO)N2CC1CCCC1	none
C[C@H]1CN([C@@H](C)CO)C(=O)c2cccc(NC(=O)c3ccc(-c4nccs4)cc3)c2O[C@H]1CN(C)C(=O)Nc1cccc2ccccc12	none
Cc1ccc(S(=O)(=O)N(C)C[C@H]2OCCCC[C@H](C)Oc3ccc(NC(=O)Nc4ccc(F)cc4)cc3C(=O)N([C@@H](C)CO)C[C@H]2C)cc1	Pf Dd2 growth -82.1 (no result: C diff HTS)
C[C@@H]1CN([C@@H](C)CO)C(=O)c2cc(NC(=O)Nc3ccc(C(F)(F)F)cc3)ccc2O[C@H]1CN(C)CC1CCCCC1	Pf Dd2 growth -86.2
COc1ccc(S(=O)(=O)N(C)C[C@@H]2OCCCC[C@H](C)Oc3ccc(NC(=O)C4CCCCC4)cc3C(=O)N([C@@H](C)CO)C[C@H]2C)cc1	none
O=C(C1CCC1)N1C[C@@H]2N[C@H](C1)C2c1ccc(/C=C/c2ccccc2)cc1 (some centres not stated)	none
Cc1cccc(-c2ccc(C3[C@@H]4CN(C(=O)Nc5ccccc5)C[C@H]3N4)cc2)c1 (some centres not stated)	none
O=C(C[C@H]1CC[C@@H]2[C@H](COC[C@@H](O)CN2S(=O)(=O)c2ccc(Cl)cc2)O1)NCc1ccc(Cl)c(Cl)c1	none (no result: C diff HTS)
Cc1ccc(S(=O)(=O)N(C)C[C@@H]2OCCCC[C@@H](C)Oc3ccc(NC(=O)C4CCCCC4)cc3C(=O)N([C@@H](C)CO)C[C@@H]2C)cc1	none (no result: C diff HTS)
CO[C@@H]1CN(C)C(=O)c2ccc(NC(=O)c3nc4ccccc4s3)cc2OC[C@@H](C)N(Cc2cccnc2)C[C@@H]1C	none
Cc1ccc(-c2ccc3c(c2)O[C@H](CN(C)Cc2cccnc2)[C@@H](C)CN([C@@H](C)CO)S3(=O)=O)cc1	Pf Dd2 growth -83
COc1ccc2c3c([nH]c2c1)[C@@H](CO)N(C(=O)Nc1ccc(F)cc1)CC31CN(C(=O)Nc2ccc3c(c2)OCO3)C1	none
COc1ccc2c3c(n(C)c2c1)[C@@H](CO)N(Cc1ccccc1)CC31CN(S(=O)(=O)c2ccc(C)cc2)C1	none
COc1ccc2c3c([nH]c2c1)[C@@H](CO)N(C(=O)Nc1ccc(F)cc1)CC31CCN(S(=O)(=O)c2ccc(C)cc2)CC1	none
Cc1ccc(S(=O)(=O)Nc2ccc3c(c2)C(=O)N([C@@H](C)CO)C[C@H](C)[C@@H](CN(C)C(=O)NC(C)C)OCCCC[C@@H](C)O3)cc1	none
COc1ccc2c3c([nH]c2c1)[C@@H](CO)NCC31CCN(S(=O)(=O)c2cccs2)CC1	none
COc1cccc(NC(=O)N2CC(=O)N3[C@H](CO)[C@@H](c4ccc(C#CCC5CCCC5)cc4)[C@H]3C2)c1	Pf Dd2 growth -91
C[C@H]1CN([C@@H](C)CO)C(=O)c2cccc(NC(=O)CCCCCC(=O)Nc3ccccc3N)c2O[C@H]1CN(C)Cc1ccc(-c2ccccc2)cc1	Pf Dd2 growth -85
C[C@@H]1CN([C@H](C)CO)C(=O)c2cc(NC(=O)c3ccccc3)ccc2O[C@@H](C)CCCCO[C@@H]1CN(C)C(=O)C1CCCCC1	Pf Dd2 growth -84.0
C[C@@H]1CCCCO[C@H](CN(C)S(=O)(=O)c2ccc(Cl)cc2)[C@H](C)CN([C@H](C)CO)C(=O)c2cc(NC(=O)C3CCCCC3)ccc2O1	Pf Dd2 growth -84
Cc1ccc(S(=O)(=O)N(C)C[C@H]2OCCCC[C@@H](C)Oc3ccc(NC(=O)Nc4ccccc4)cc3C(=O)N([C@H](C)CO)C[C@@H]2C)cc1	none
C[C@@H]1CCCCO[C@H](CN(C)C(=O)NC2CCCCC2)[C@@H](C)CN([C@H](C)CO)C(=O)c2cc(NC(=O)Nc3ccc(C(F)(F)F)cc3)ccc2O1	none

High-throughput results deposited in PubChem BioAssay by Broad Institute.
